Assay outcomes (PubChem)
IL-1B inflam inh: qHTS for Inhibitors of Inflammasome Signaling: IL-1-beta AlphaLISA Primary Screen | 4.7% of 360,000 active | THP-1 LPS/ATP IL-1B secretion, AlphaLISA, 16 h; active compounds read low | activity change, % at 57.5 µM | AID 743279, 2014; in the data active = activity change below about -50%; inconclusive = mostly about -30% to -49%
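THP-1 cells pretreated 1 hr with compounds (up to 57.5 uM final), then stimulated with LPS (250 ng/mL final) plus ATP (1.25 mM final); secreted IL-1B measured by AlphaLISA after 16 hr, decreased signal indicating inhibition.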
MCF10A rereplic: A quantitative high throughput screen for small molecules that induce DNA re-replication in MCF 10a normal breast cells | Potency, µM (titrated, usually from 46.1 µM), most hits filed as activators | MCF 10A DNA re-replication, Hoechst nuclear intensity, 48 h | 2.9% of 350,000 active; also: nearly all actives have a fitted effect of over 50% in size
Chronic BCR inh: qHTS Assay to Find Inhibitors of Chronic Active B-Cell Receptor Signaling; 0.05% of 340,000 active; Potency, µM (titrated, usually from 46.1 µM), usual class: inhibitors; ABC-DLBCL IkBa-CBG/CBR reporter, luminescence ratio, 4 h; active = well fitted inhibition curve with a large enough effect in the signal ratio, with a control signal flat, not every such curve was filed as active; inconclusive = small, poorly fitted or top-dose-only effect, or effect the other way, or a change in a side signal; the % refers to the signal ratio
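Doxycycline induced both beetle luciferases in TMD8 lymphoma cells; IKK-driven degradation limits the IkappaBalpha-fused green signal, while red luminescence normalises for cell number and nonspecific effects. Compounds tested up to 46 uM, 4 hrs.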
SW480 rerep: A quantitative high throughput screen for small molecules that induce DNA re-replication in SW480 colon adenocarcinoma cells; SW480 DNA re-replication, Hoechst DNA content imaging, 48 h; Potency, µM (titrated, usually from 46.1 µM), hits mostly activators; 1.8% of 340,000 active; AID 624297, 2012; also: nearly all actives have a fitted effect of over 55% in size
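Hoechst fluorescence of nuclei (405 nm excitation, 500-530 nm emission) measured by plate-scanning imager after 48 hr compound exposure at 37 C; re-replication scored as increased number of nuclei with elevated intensity.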
DT40 TDP1 CPT: qHTS for Inhibitors of human tyrosyl-DNA phosphodiesterase 1 (TDP1): qHTS in cells in presence of CPT; chicken DT40 Tdp1-/-;hTDP1 cells + 20 nM CPT, ATP luminescence, 48 h; Potency, µM (series often up to 46.2 µM), actives largely listed as inhibitors; 12% of 420,000 active; AID 686979, 2013; also: nearly all actives have a fitted effect of over 55% in size
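Cell growth measured by CellTiter-Glo luminescence after a minimum 48 h, 37 C compound exposure with 20 nM CPT in Tdp1-knockout DT40 cells stably expressing hTDP1, seeded 400/well; qHTS titration format.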
TDP1 cell noCPT: qHTS for Inhibitors of human tyrosyl-DNA phosphodiesterase 1 (TDP1): qHTS in cells in absence of CPT; DT40 Tdp1-/- hTDP1 cells, no CPT, ATP luminescence, 48 h; Potency, µM (series often up to 46.2 µM), usual class: inhibitors; 15% of 420,000 active; also: nearly all actives have a fitted effect of over 55% in size
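Growth of hTDP1-complemented DT40 Tdp1-knockout cells is measured by ATP luminescence after at least 48 hr compound exposure at 37 °C, with DMSO substituting for the 20 nM CPT used in the parallel screen.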
Large screens that a line does not name were inactive. An excerpt weighted towards active compounds, which were near 19% of everything screened. Unless noted, calls follow the shape of the dose curve; as a rule, active = well fitted curve in the direction sought with a large enough effect; inconclusive = small, poorly fitted or top-dose-only effect, or another doubt; inactive = no such curve, though single readings can be large; an effect the other way counts as inactive or inconclusive.

COCc1nnc(NC(=O)c2ccc(S(=O)(=O)N3CCCc4ccccc43)cc2)o1	MCF10A rereplic 16µM, SW480 rerep inconclusive, DT40 TDP1 CPT 23µM, TDP1 cell noCPT inconclusive
Cc1ccc(S(=O)(=O)N2CCCC2)cc1C(=O)NCc1ccccc1CN1CCCC1	none
O=C1C2C3CCCC3=C3CCCC3C2C(=O)N1c1ccc(F)cc1 (stereo unspecified)	DT40 TDP1 CPT inconclusive, TDP1 cell noCPT 18µM
Cn1cc(Br)c(NC(=O)/C=C/C(=O)O)n1	none
COc1ccc(C2c3[nH]c4ccccc4c3CCN2C(=O)c2cc3ncccn3n2)c(F)c1 (stereo unspecified)	Chronic BCR inh inconclusive, SW480 rerep inconclusive, TDP1 cell noCPT 20.6µM
CN(C)Cc1ccccc1-c1nc(NC2CCNCC2)c2ccccc2n1	DT40 TDP1 CPT 0.37µM, TDP1 cell noCPT 0.65µM (no result: IL-1B inflam inh, MCF10A rereplic, Chronic BCR inh, SW480 rerep)
CCOC(=O)c1c(-c2ccccc2)oc2ccc(O)c(CN3CCCC3)c12	IL-1B inflam inh -60, DT40 TDP1 CPT 23µM, TDP1 cell noCPT 21µM
COc1ccc(-c2csc(NC(=O)C3CCCO3)n2)cc1 (stereo unspecified)	DT40 TDP1 CPT inconclusive, TDP1 cell noCPT 21µM
CC(O)CN(C)CC/C=C1/c2ccccc2CSc2ccccc21 (stereo unspecified)	Chronic BCR inh inconclusive, DT40 TDP1 CPT inconclusive, TDP1 cell noCPT inconclusive
CCn1c(SCC(=O)N2CCOCC2)nc2sc3c(c2c1=O)CCCC3	DT40 TDP1 CPT inconclusive, TDP1 cell noCPT 18µM
COc1ccc(-c2csc(Nc3ccc(S(N)(=O)=O)cc3)n2)cc1OC	IL-1B inflam inh -64, MCF10A rereplic inconclusive, Chronic BCR inh inconclusive, SW480 rerep inconclusive, DT40 TDP1 CPT inconclusive, TDP1 cell noCPT inconclusive
CCOC(=O)C1CCCN(C(=O)c2cnn(-c3ncc4c(n3)-c3ccccc3CCC4)c2C2CC2)C1 (stereo unspecified)	none (no result: IL-1B inflam inh, MCF10A rereplic, Chronic BCR inh, SW480 rerep)
CC1Cc2ccccc2N1C(=O)COC(=O)Cc1ccc(F)cc1 (stereo unspecified)	none
c1ccc(C(NCCNC(c2ccccc2)c2ccccc2)c2ccccc2)cc1	MCF10A rereplic inconclusive, DT40 TDP1 CPT inconclusive, TDP1 cell noCPT 21µM
COc1ccc(NC(=O)CN(C)C(=O)c2ccc(N3CCCCCC3)c([N+](=O)[O-])c2)cc1	DT40 TDP1 CPT inconclusive, TDP1 cell noCPT inconclusive
Cc1cc(C)cc(OCC(=O)Nc2nc(-c3ccccn3)cs2)c1	MCF10A rereplic inconclusive, DT40 TDP1 CPT inconclusive, TDP1 cell noCPT inconclusive
CC(C)Oc1cccc(C(=O)Nc2ccc(-c3nc4cc(Cl)cc(Cl)c4o3)cc2)c1	none (no result: IL-1B inflam inh, MCF10A rereplic, Chronic BCR inh, SW480 rerep)
OCc1ccc2c(c1)c(-c1ccc3c(c1)OCCO3)c(-c1ccccc1)n2-c1ccccc1	MCF10A rereplic inconclusive, DT40 TDP1 CPT 18µM, TDP1 cell noCPT 23µM
COc1cccc(-c2nnc3sc(-c4ccccn4)nn23)c1	DT40 TDP1 CPT inconclusive, TDP1 cell noCPT 23.1µM
O=C1CC(Cc2ccc(Cl)cc2)C(=O)N1c1ccncc1 (stereo unspecified)	none
CCN1CCN(CC(=O)Nc2cccc(C)c2C)C(=O)C1=O	Chronic BCR inh inconclusive, DT40 TDP1 CPT 2.3µM
COC(=O)C1=C(CS(=O)(=O)c2ccc(OC)c(OC)c2)NC(=O)NC1c1ccc(O)c(OC)c1 (stereo unspecified)	none
CC1(C(=O)Nc2ccc3c(c2)OCCO3)CCN1C(=O)c1ccccc1CCc1ccccc1 (stereo unspecified)	DT40 TDP1 CPT 29µM, TDP1 cell noCPT inconclusive (no result: MCF10A rereplic, Chronic BCR inh, SW480 rerep)
COCc1cc(C)nc(OCC(=O)N/N=C/c2ccc(-c3cc([N+](=O)[O-])ccc3Cl)o2)c1C#N	TDP1 cell noCPT inconclusive
O=C(CSc1nnc(-c2cccs2)n1-c1ccccc1)N1CCCc2ccccc21	IL-1B inflam inh inconclusive, MCF10A rereplic inconclusive, Chronic BCR inh inconclusive, DT40 TDP1 CPT inconclusive, TDP1 cell noCPT 16µM
CCn1c(O)c(N=NC(=S)NCC2CCCO2)c2ccccc21 (stereo unspecified)	Chronic BCR inh inconclusive, DT40 TDP1 CPT 13µM, TDP1 cell noCPT 9.2µM
CCOC(=O)CSc1nc2sc3c(c2c(=O)n1-c1ccc(OCC)cc1)CCN(C)C3	Chronic BCR inh inconclusive, DT40 TDP1 CPT inconclusive, TDP1 cell noCPT 23µM
CC1CCN(CC(=O)N2CCN(c3ccccc3)CC2)CC1	none
CN(C)c1ccc(-c2ccc3ccccc3n2)cc1	none (no result: IL-1B inflam inh, MCF10A rereplic, Chronic BCR inh, SW480 rerep)
Cc1ccc(NC(=O)C[n+]2cc(-c3ccc(C)cc3)n3c2CCC3)cc1	DT40 TDP1 CPT 4.1µM, TDP1 cell noCPT 5.2µM (no result: IL-1B inflam inh)
NC(=O)[C@@H]1CCCN1C(=O)CC1(c2cccc(F)c2)CC(=O)N(C2CCCC2)C1=O (stereo partly specified)	none (no result: IL-1B inflam inh, MCF10A rereplic, Chronic BCR inh, SW480 rerep)
CCN1C(=O)C(=O)N(CC(=O)c2cc(C)n(C3CC3)c2C)C1=O	Chronic BCR inh inconclusive
Cc1nc2cnc(OCc3ccccc3)nc2n(Cc2ccc(F)cc2)c1=O	none (no result: IL-1B inflam inh, MCF10A rereplic, Chronic BCR inh, SW480 rerep)
CCOC(=O)C1CCN(C(=O)c2ccc(CNS(=O)(=O)c3ccc(C)cc3)cc2)CC1	Chronic BCR inh inconclusive, TDP1 cell noCPT inconclusive
COc1ccccc1C(CNC(=O)c1cccc(S(=O)(=O)Nc2ccc(F)cc2)c1)N1CCCC1 (stereo unspecified)	MCF10A rereplic inconclusive, DT40 TDP1 CPT inconclusive, TDP1 cell noCPT 21µM (no result: Chronic BCR inh)
COc1cc(O)c(C(CC(=O)N2CCCCC2)c2ccc3c(c2)OCO3)c(OC)c1 (stereo unspecified)	TDP1 cell noCPT inconclusive
CCC(C)Sc1ccc([C@H]2N[C@@](C)(C(=O)OC)[C@H]3C(=O)N(C)C(=O)[C@@H]23)cc1 (stereo partly specified)	MCF10A rereplic inconclusive, TDP1 cell noCPT inconclusive
Cc1cc(Nc2cc(Cl)cc(Cl)c2)nc(N)n1	Chronic BCR inh inconclusive, DT40 TDP1 CPT inconclusive, TDP1 cell noCPT 10.3µM
CCOc1ccc(C2=NNC(c3cccs3)=Nc3ccc(OC)cc32)cc1	Chronic BCR inh inconclusive
CC(=O)NC(c1ccccc1)c1nc(-c2cccc(C(F)(F)F)c2)cs1 (stereo unspecified)	DT40 TDP1 CPT inconclusive, TDP1 cell noCPT inconclusive (no result: MCF10A rereplic, Chronic BCR inh, SW480 rerep)
